Here are results for 37 compounds from PubChem BioAssay AID540259 (Broad Institute, 2011).

Results with a measured potency or affinity are listed apart. Calls of active or inactive are those of the source.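 The calls were made as follows: active = cell killing, meaning signal decrease, with fitted half-maximal dose at or below ten times the top valid tested dose; inconclusive = poor fit, or flat curve with 30 to 70% signal loss; inactive = the rest.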

A short description of this assay: ATP-based viability loss in HeLa cells – cell-based, CellTiter-Glo luminescence, cherry-pick samples, cytotoxicity control for MITF activator project, dose response (AID 540259). The note with it: 24 h; series mostly up to 35 µM.
Turning to `O=C(Nc1ccc(F)cc1Cl)c1ccc2c(=O)n3c(nc2c1)CCC3`, the result was inactive.

On to `COc1ccc2cc(C(=O)NCCc3ccccc3)[nH]c2c1`, for which the compound was classed as inactive.

Turning to `COc1ccc(-c2ccc(C(=O)C3CC3)cc2)cc1`, the call was inactive.

Regarding `COc1ccccc1NC(=O)Nc1nc2ccc(S(N)(=O)=O)cc2s1`, the compound was classed as inactive.

Turning to `COc1cccc(CNc2nc3ccccc3n2C)c1O`, the compound was called inactive.

For `Cc1ccnc(NC(=O)C2CC(=O)N(Cc3ccccc3)C2)c1` (configuration not stated), the result was inactive.

With `Cc1cnc(NC(=O)Nc2ccc(Cl)cc2)s1`, the result was inactive.

As for `CC(=O)c1ccc(Nc2ccc(-c3ccccc3C)nn2)cc1`, the compound was called inactive.

`CSc1ccccc1OCc1cc(C(=O)N[C@H]2CCCCNC2=O)no1`: the call was inactive.

Take `Fc1cc(Br)ccc1COc1ccc(-c2nnco2)cc1`: the outcome was inactive.

As to `FC(F)(F)c1cnc(-c2cnc(-c3cccnc3)nc2)c(Cl)c1`, the compound was classed as inactive.

Consider `COc1ccc(-c2nn(-c3ccccc3)cc2C#N)cc1`, for which the result was inactive.

In the case of `N#Cc1c(-c2ccc(Cl)cc2)ccn2nc(C3CCCCC3)nc12`, the result was inactive.

Take `Cc1ccc(C(=O)Cn2nnc3ccccc32)cc1C`: the result was inactive.

Take `COC(=O)Cc1ccc(NC(=O)c2ccc(C)c(C)c2)cc1`: the call was inactive.

As for `CCc1ccc2[nH]c3nc(C)cc(C)c3c(=O)c2c1`, the compound was classed as inactive.

As to `CC(C)C(=O)Nc1cccc(C(=O)Nc2nnc(C(C)C)s2)c1`, the compound was classed as inactive.

In the case of `CC(=O)Nc1nnc(COc2ccc(Cl)cc2)s1`, the call was inactive.

Consider `CC(=O)c1cccc(OCc2cc(C(=O)N(C)Cc3cnccn3)no2)c1`, for which the compound was called inactive.

As to `O=C(N/N=C/c1ccc(OC(=O)c2ccccc2Cl)cc1)c1ccccn1`, the compound was classed as inactive.

As for `NC(=O)c1ccc(-c2noc(-c3cccc(Cl)c3)n2)cc1`, the compound was called inactive.

Consider `Cc1nc2c3cnn(-c4ccc(C)c(C)c4)c3ncn2n1`, for which the compound was classed as inactive.

`O=c1c(-c2ccc(O)cc2)coc2cc(O)cc(O)c12`: the call was inactive.

For `CC(C)(C)c1ccc(SCCc2ccccn2)cc1`, the compound was called inactive.

For the compound `O=C(Cc1ccccn1)c1ccc(Cl)cc1`, the result was inactive.

For the compound `COc1ccc(NC(=O)CCCn2c(=O)oc3ccccc32)cc1Cl`, the call was inactive.

On to `Cc1ccc(Nc2nc(CSc3n[nH]c(N)n3)cs2)cc1`, for which the call was inactive.

With `CCc1nc2oc3ccccc3c(=O)c2cc1C(=O)OC`, the outcome was inactive.

Take `CCC(C)c1ccc(NC(=O)Nc2cccnc2)cc1` (configuration not stated): the compound was called inactive.

As for `Cc1ccc(-n2nnc3ccccc3c2=O)cc1C`, the call was inactive.

As to `O=Cc1ccc(OCc2ccc3ccccc3c2)cc1`, the call was inactive.

Consider `O=c1[nH]c(COc2ccccc2)nc2ccccc12`, for which the compound was classed as inactive.

Take `C=CCN=C1S/C(=C\c2ccc(N(C)C)cc2)C(=O)N1CC=C`: the result was inactive.

For `CCN(CC)C(=O)c1cc(-c2ccc(Br)cc2)on1`, the compound was classed as inactive.

Take `COc1cccc2[nH]c(=O)c(-c3ccccc3)cc12`: the call was inactive.

For `CC(C)(C)C(=O)OCc1nc(-c2ccc(F)cc2)cs1`, the result was inactive.

For `CC(C)(C)C(=O)N1CCN(c2nc3ccccc3s2)CC1`, the compound was classed as inactive.
